The values below come from publication PMC5540273 (PLoS ONE, 2017).

For one assay, the system named is AAK1. The note with it: concentration: 1 μM, replicates: in singlicate; n = 1.
A further assay relates to ABL1-nonphosphorylated. Conditions: concentration: 1 μM, replicates: in singlicate, n = 1.
A further assay relates to ABL1-phosphorylated. The note with it: concentration: 1 μM, replicates: in singlicate, n = 1.
The subject of a further assay is T1, YSK4.
T1 construct: gene MAP3K19

For another assay, the system named is T2, p38-alpha.
T2 construct: gene MAPK14

The subject of another assay is T3, VPS34.
T3 construct: gene PIK3C3

The test system of assay [1] is TYK2(JH2domain-pseudokinase).
A further assay deals with T4, YANK1.
T4 construct: gene STK32A

For the next assay, the system named is T5, TRKC.
T5 construct: gene NTRK3

The subject of another assay is T6, TRKA.
T6 construct: gene NTRK1

Values joined by “and” are separate entries in the source; they are usually repeats but may differ in a detail not shown here. Identical values can stand only once. Like-named read-outs stand apart in the source and are kept apart here.
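Wherever %Inh is given: KINOMEscan kinase panel screen.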
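Wherever Kd is given: kd values determined as follow-up on hits from a single-replicate KINOMEscan panel screen.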

On to `Cl.c1ccc(Cn2ccc3cc(Nc4ncnc5ccccc45)ccc32)cc1` [GW275568], for which the “%Inh” value worked out at 17% in the assay with AAK1, 0% in the assay with ABL1-nonphosphorylated and 30% with ABL1-phosphorylated.

As for `CS(=O)(=O)CCNCc1nc(-c2ccc3ncnc(Nc4ccc(OCc5cccc(F)c5)c(Cl)c4)c3c2)cs1.Cl` [GW583340], the Kd with TXK and in the assay with ZAK was more than 10000 nM in each case. The entries for the “%Inh” value in the assay with AAK1, in the assay on ABL1-nonphosphorylated and in the assay on ABL1-phosphorylated were 19%, 0% and 0%, respectively.

`CCC(CC)(CC)n1cnc2c(N)ncnc21` [SKF-97620]: the Kd with TNIK is more than 10000 nM. Also, the “%Inh” value is recorded as 0% in the assay on AAK1, 27% with ABL1-nonphosphorylated and 6% in the assay on ABL1-phosphorylated.

For the compound `COc1ccc(-c2nc3n(c2-c2ccncc2)CCC3)cc1` [SKF-104493], the Kd in the assay with YSK4 was more than 10000 nM; with p38-alpha, 220 nM and 130 nM. Moreover, the “%Inh” value is 0% in the assay on AAK1; 51% and 2% in the assay with ABL1-nonphosphorylated (1 µM); 20% and 0% in the assay with ABL1-phosphorylated (1 µM).

In the case of `Fc1ccc(Nc2nccc(-c3c(-c4ccc(Cl)cc4)nn4ncccc34)n2)cc1F` [GW829058], the dissociation constant Kd in the assay on TNIK and with ULK2 was more than 10000 nM in each case. In addition, the entries for the “%Inh” value in the assay on AAK1, with ABL1-nonphosphorylated and in the assay on ABL1-phosphorylated were 0%, 0% and 17%, respectively.

In the assay with VPS34, `CSc1nn2c(=O)cc(N3CCOCC3)nc2n1Cc1cccc(Cl)c1Cl` [GSK2347225] had a Kd of 0.72 nM. Also, the results for the “%Inh” value in the assay on AAK1, in the assay on ABL1-nonphosphorylated and with ABL1-phosphorylated were 7%, 0% and 0%, respectively.

The compound `Nc1nc(-c2ccccn2)c(-c2ccnc3ccccc23)s1` [GW548057] yielded a Kd in the assay on WNK4 of more than 10000 nM. Besides, the “%Inh” value stood at 1% in the assay on AAK1, 28% with ABL1-nonphosphorylated and 26% in the assay with ABL1-phosphorylated.

In the case of `Nc1nccc2scc(-c3ccc4c(c3)CCN4C(=O)Cc3cc(F)ccc3F)c12` [GSK2587663], the “%Inh” value in the assay on AAK1, in the assay on ABL1-nonphosphorylated and in the assay with ABL1-phosphorylated was 0% each time.

In assay [1], `COc1ccc(-c2oc3ncnc(N)c3c2-c2ccc(OC)cc2)cc1` [SB-589132] yielded a Kd of 1600 nM. For the same compound, the entries for the “%Inh” value with AAK1, in the assay on ABL1-nonphosphorylated and with ABL1-phosphorylated were 6%, 21% and 10%, respectively.

For the compound `COC(=O)c1cccc(NC(=O)NCCNc2ccnc(Nc3ccc(F)cc3)n2)c1` [GSK1379883], the “%Inh” value is recorded as 3% in the assay with AAK1, 0% in the assay with ABL1-nonphosphorylated and 0% in the assay on ABL1-phosphorylated.

For the compound `O=c1cc(N2CCOCC2)nc2n(Cc3cccc(Cl)c3)ccn12` [GSK2296823], the affinity in the assay with VPS34, expressed as Kd, was 35 nM. Moreover, the “%Inh” value in the assay with AAK1 is listed as 0%; in the assay on ABL1-nonphosphorylated, 0%; in the assay with ABL1-phosphorylated, 7%.

As to `FC(F)(F)c1ccc(-c2cc(-c3c[nH]nc3-c3ccccn3)ccn2)cc1` [GW599550], the Kd with YANK1 was more than 10000 nM. The “%Inh” value in the assay on AAK1 was 24%; in the assay on ABL1-nonphosphorylated, 17%; in the assay on ABL1-phosphorylated, 21%.

For the compound `Cl.Cl.c1ccc(-c2cc3ccncc3cc2OC2CCNCC2)cc1` [GSK1122999], the “%Inh” value in the assay on AAK1 was 27%; with ABL1-nonphosphorylated, 0%; in the assay with ABL1-phosphorylated it was 0%.

With `CNc1nccc(-c2c(-c3ccc(F)cc3)ncn2C2CCN(C)CC2)n1` [SB-222903], the Kd in the assay with p38-alpha came out at 53 nM. Further, the figures for the “%Inh” value with AAK1, in the assay on ABL1-nonphosphorylated and in the assay with ABL1-phosphorylated were 0%, 34% and 6%, respectively.

`CC(C)N1CCC(n2cnc(-c3ccc(F)cc3)c2-c2ccnc(N)n2)CC1` [SB-223132] showed a Kd in the assay with p38-alpha of 160 nM. Further, the “%Inh” value in the assay with AAK1 came out at 9%; with ABL1-nonphosphorylated, 50%; with ABL1-phosphorylated, 19%.

In the case of `Clc1ccc(-c2cc(-c3c[nH]nc3-c3ccccn3)ccn2)cc1` [GW681251], the Kd in the assay with TNIK is 390 nM; in the assay with TRKC it was more than 10000 nM. In addition, the “%Inh” value in the assay with AAK1 was 2%; with ABL1-nonphosphorylated, 0%; in the assay with ABL1-phosphorylated it was 0%.

With `CC(=O)Nc1n[nH]c2ncc(-c3ccccc3)cc12` [SB-548492], the Kd was found to be 2500 nM in the assay with TRKA and 580 nM in assay [1]. Moreover, the “%Inh” value in the assay with AAK1 is on record as 0%; with ABL1-nonphosphorylated it was 49%; in the assay with ABL1-phosphorylated, 20%.

Take `Nc1n[nH]c2nnc(-c3ccccc3)cc12` [SB-517389]: the Kd in the assay with TSSK3 is more than 10000 nM. Moreover, the “%Inh” value came out at 16% in the assay on AAK1, 11% in the assay with ABL1-nonphosphorylated and 5% in the assay on ABL1-phosphorylated.

As for `COc1ccc(NC(=O)c2ccc(-c3cc(-c4nnc(C)o4)ccc3C)cc2)cc1` [GW595885], the Kd with p38-alpha is 180 nM. The “%Inh” value with AAK1, with ABL1-nonphosphorylated and in the assay with ABL1-phosphorylated was 0% in each case.

Consider `CN1c2ccc(-c3ccc(C(=O)NCCO)cc3)cc2-c2[nH]ncc2S1(=O)=O`, for which the Kd in assay [1] stood at 130 nM. Further, the “%Inh” value with AAK1 was determined as 54%; in the assay on ABL1-nonphosphorylated it was 33%; in the assay with ABL1-phosphorylated it was 15%.

On to `COc1ccc(Nc2nccc(N3CCC(NC(=O)c4cccc(NC(C)=O)c4)C3)n2)cc1` (stereo not shown) [GSK1379732], for which the Kd with WNK4 is more than 10000 nM. The results for the “%Inh” value in the assay with AAK1, in the assay with ABL1-nonphosphorylated and with ABL1-phosphorylated were 17%, 0% and 0%, respectively.

Regarding `CCc1nc(-c2cccc(N(C)S(=O)(=O)c3ccccc3)c2)c(-c2ccnc(Nc3ccc(N4CCN(C(C)=O)CC4)nc3)n2)s1` [GSK1645895], binding with ZAK was characterised by a dissociation constant (Kd) of 220 nM. The “%Inh” value was 26% in the assay on AAK1, 28% with ABL1-nonphosphorylated and 7% in the assay with ABL1-phosphorylated.

Turning to `Cl.c1ccc(Cn2ncc3cc(Nc4ncnc5ccccc45)ccc32)cc1` [GW273749], the “%Inh” value with AAK1 is on record as 30%; with ABL1-nonphosphorylated, 38%; in the assay with ABL1-phosphorylated it was 17%.

In the assay with ULK1, `CCCc1ccc(S(=O)(=O)NC2CCN(c3ccnc(Nc4ccc(OC)cc4)n3)C2)cc1` (stereo not shown) [GSK1379737] came in with a Kd of more than 10000 nM. The “%Inh” value in the assay with AAK1, in the assay with ABL1-nonphosphorylated and with ABL1-phosphorylated was 0% throughout.

As for `c1ccc(-c2ccc3c(-c4ccnc(Nc5ccc6c(c5)OCCO6)n4)cnn3n2)cc1` [GW818941], the “%Inh” value in the assay with AAK1, in the assay with ABL1-nonphosphorylated and in the assay on ABL1-phosphorylated was 0% throughout.

Take `CN1CCC(n2cnc(-c3ccc(F)cc3)c2-c2ccnc(NC3CCNCC3)n2)CC1` [SB-229482]: the Kd in the assay on p38-alpha is 220 nM. The “%Inh” value with AAK1 turned out to be 7%; in the assay with ABL1-nonphosphorylated it was 44%; with ABL1-phosphorylated it was 0%.

By Kd is commonly meant the equilibrium constant for the complex coming apart.
